Inconclusive results are not listed. Activity calls are given as the source filed them. Calls come from the whole dose curve; as a rule, active = well fitted curve in the direction sought with a large enough effect; inconclusive = small, poorly fitted or top-dose-only effect, or another doubt; inactive = no such curve, though single readings can be large; an effect the other way counts as inactive or inconclusive.
Key:
[1] = Cellular Toxicity (caspase-3) Mesangial (AID 660); conditions: mesangial cells, normalized: DMSO 0%, 100 µM tamoxifen 100%; at 91.7 µM (top of the series);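 note: combined caspase 3 and 7 activity read by Caspase-Glo luminescence; cells exposed to compound for 16 h before the caspase read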
Outline: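 Caspase 3/7 activation measured by Caspase-Glo 3/7 luminescence (20 min, room temperature) following 16 h exposure of mesangial cells (1000/well); AC50 from Hill-equation fit, normalized to DMSO and 100 uM tamoxifen.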

[2] = Cellular Toxicity (caspase-3) SK-N-SH (AID 661);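 note: 0% = DMSO basal and 100% = 10 µM staurosporine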
Outline: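 Caspase 3/7 activation was read by luminogenic substrate cleavage after 16 hour treatment of SK-N-SH cells. Signal was scaled between DMSO and 10 uM staurosporine, and concentration-response data were fitted with the Hill equation for AC50.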

[3] = Cellular Toxicity (caspase-3) H-4-II-E (AID 663); conditions: H-4-II-E rat hepatoma, scaled: DMSO 0%, 100 µM tamoxifen 100%; at 92.2 µM (top of the series);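 note: cells exposed to compound for 16 hr before readout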
Outline: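 Caspase 3/7 activation measured by luminescent aminoluciferin substrate cleavage after 16 hr compound treatment of H-4-II-E cells in complete medium. Increase normalized between DMSO (basal) and 100 uM tamoxifen (100%); Hill-equation AC50 from concentration-response.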

[4] = Cellular Toxicity (caspase-3) Hek293 (AID 664); conditions: HEK293 caspase-3 activation, DMSO = 0%, 100 µM tamoxifen = 100%; at 92.2 µM (top of the series);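 note: cells exposed to compound for 16 h at 37 °C before readout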
Outline: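 Concentration-response qHTS: caspase 3/7 activation measured by luminescent aminoluciferin substrate cleavage after 16 h compound exposure of Hek 293 cells. AC50 from Hill equation, with DMSO as basal and 100 uM tamoxifen as 100%.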

[5] = Cellular Toxicity (caspase-3) N2a (AID 665);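 note: compound exposure lasted 16 h at 37 °C before readout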
Outline: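 Caspase-3/7 activation measured as luminescence from Caspase-Glo reagent (1 h, room temperature) after 16 h compound exposure of mouse N2a cells. AC50 values from Hill-equation concentration-response, scaled between DMSO and 10 uM staurosporine.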

[6] = Cellular Toxicity (caspase-3) NIH 3T3 (AID 666);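 note: caspase signal read after 16 h compound exposure; 0% = DMSO basal and 100% = 100 µM tamoxifen stimulation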
Outline: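 Caspase-Glo 3/7 luminescence reported caspase activation in 1000 NIH 3T3 cells/well after 16 h compound exposure at 37 C. DMSO set basal and 100 uM tamoxifen set 100% stimulation; concentration-response modeled with the Hill equation for AC50.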

[7] = Cellular Toxicity (caspase-3) Renal Proximal Tubule (AID 667); conditions: Potency: caspase-3 activation;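 note: cells exposed to compound for 16 hours at 37 °C before detection; 0% = DMSO basal and 100% = 10 µM staurosporine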
Outline: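 AC50 derived by standard Hill fit of concentration-response data, normalized between DMSO basal and 10 uM staurosporine as 100% stimulation. Cells: primary rat kidney proximal tubule, 16 h treatment at 37 °C.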

[8] = molecular target: Cytochrome P450 3A4 (Homo sapiens) (UniProt P08684); test: qHTS Assay for Inhibitors and Substrates of Cytochrome P450 3A4 (AID 884); note: % is set by controls: 0 for no effect and ±100 for the full control effect; nearly all actives have a fitted effect of over 50% in size
Sequence of Cytochrome P450 3A4 (Homo sapiens) (P08684 whole entry, looked up): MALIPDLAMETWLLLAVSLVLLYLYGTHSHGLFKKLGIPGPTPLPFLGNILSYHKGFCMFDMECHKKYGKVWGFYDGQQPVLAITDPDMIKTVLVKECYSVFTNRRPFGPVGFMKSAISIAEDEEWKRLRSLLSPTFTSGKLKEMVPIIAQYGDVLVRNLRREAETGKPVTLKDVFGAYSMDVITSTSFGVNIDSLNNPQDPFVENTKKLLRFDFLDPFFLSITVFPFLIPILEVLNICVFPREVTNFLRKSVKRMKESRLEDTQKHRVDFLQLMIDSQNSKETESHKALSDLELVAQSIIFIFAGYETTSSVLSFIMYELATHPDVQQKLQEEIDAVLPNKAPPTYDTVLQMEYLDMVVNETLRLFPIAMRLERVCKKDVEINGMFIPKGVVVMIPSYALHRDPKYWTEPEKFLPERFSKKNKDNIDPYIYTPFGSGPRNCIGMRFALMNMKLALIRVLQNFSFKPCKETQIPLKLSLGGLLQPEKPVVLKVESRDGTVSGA
Outline: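 Luminescent readout of luciferin produced by CYP3A4 (20 nM) dealkylation of Luciferin-PPXE, 25 uM (its KM). NADPH-driven reaction ran 60 min at RT after 10 min compound preincubation; data scaled to 57 uM ketoconazole as 100% inhibition.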

[9] = Cell Viability - LYMP2-001 (AID 921);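 note: 0% = DMSO only and full inhibition = tetraoctylammonium bromide control wells; nearly all actives have a fitted effect of over 70% in size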
Outline: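 Steps: seed 2500 lymphoblastoid cells/well; 5 hr, 37 C; add compound; 24 hr, 37 C; CellTiter-Glo reagent, 30 min room temperature; read luminescence. Concentration-response modeled by Hill equation for AC50.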

[10] = MultiTox-Fluor Cytotoxicity Assay - LYMP1-001 - Dead Cells (AID 946);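 note: 0% = DMSO and 100% = tetraoctylammonium bromide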
Outline: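 LYMP1-001 lymphoblastoid cells (2500/well) treated 16 h at 37 C. Dead-cell protease cleavage of bis-AAF-R110 read at Ex/Em 485/520. Normalized to DMSO and 15 uM tetraoctylammonium bromide; AC50 from Hill fits.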

[11] = MultiTox-Fluor Cytotoxicity Assay - LYMP1-001 - Live Cells (AID 947);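 note: 0% = DMSO only and full inhibition = tetraoctylammonium bromide control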
[12] = Cell Viability - LYMP1-002 - Assay at 16 hr (AID 948);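 note: 0% = DMSO alone and full effect = 92 µM tetraoctylammonium bromide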
Outline: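 Seed 2500 LYMP1-002 cells per well in complete medium and hold 5 hr at 37 C. Add compound across a concentration series and incubate 16 hr at 37 C. Add CellTiter-Glo, wait 30 min at room temperature, read luminescence.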

[13] = MultiTox-Fluor Cytotoxicity Assay - LYMP1-002 - Live Cells (AID 955); note: % is set by controls: 0 for no effect and ±100 for the full control effect
Outline: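 After 16 h compound exposure at 37 C, live LYMP1-002 lymphoblastoid cells (2500/well) were quantified by cleavage of cell-permeant GF-AFC substrate, read at 405/510 nm after 60 min. Concentration-response fitted with Hill equation for AC50.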

[14] = MultiTox-Fluor Cytotoxicity Assay - LYMP1-002 - Dead Cells (AID 960);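 note: 0% = DMSO and 100% = tetraoctylammonium bromide; nearly all actives have a fitted effect of over 60% in size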
Outline: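 Dead-cell fluorescence (Ex/Em 485/520) after 16 h compound exposure at 37 C of LYMP1-002 lymphoblastoid cells in complete medium; AC50 by Hill equation, with data scaled between DMSO and 15 uM tetraoctylammonium bromide.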

[15] = MultiTox-Fluor Cytotoxicity Assay - LYMP1-003 - Dead Cells (AID 961);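 note: 0% = DMSO and 100% = tetraoctylammonium bromide; nearly all actives have a fitted effect of over 70% in size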
Outline: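 LYMP1-003 human lymphoblastoid cells (2500/well) exposed to compound 16 h at 37 C in complete medium; dead-cell protease read with bis-AAF-R110 fluorescence (Ex/Em 485/520) after 60 min at room temperature. Normalized to DMSO and 15 uM tetraoctylammonium bromide; AC50 from Hill fit.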

[16] = MultiTox-Fluor Cytotoxicity Assay - LYMP1-003 - Live Cells (AID 962);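 note: 0% = DMSO only and full loss = 92 µM tetraoctylammonium bromide; cytotoxic hits lower the live-cell protease signal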
Outline: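 Live-cell protease activity (GF-AFC substrate, 405/510 nm, 60 min at room temperature) after 16 h, 37 C compound exposure of human lymphoblastoid LYMP1-003 cells; concentration-response fitted to the Hill equation for AC50.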

[17] = Cell Viability - LYMP1-003 - Assay at 24 hr (AID 963);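 note: plate controls were DMSO only for no effect and tetraoctylammonium bromide positive control for full effect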
Outline: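 Concentration-response qHTS: ATP loss measured by CellTiter-Glo luminescence after 24 h compound exposure at 37 C. Cells were LYMP1-003 human lymphoblastoid, 2500 per well. AC50 derived via standard Hill equation modeling.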

[18] = Cell Viability - LYMP1-003 - Assay at 40 hr (AID 964); note: % is set by controls: 0 for no effect and ±100 for the full control effect; nearly all actives have a fitted effect of over 60% in size
Outline: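 Viability is taken as cellular ATP, read by CellTiter-Glo luminescence after 40 h of compound exposure at 37 C. Cells: human lymphoblastoid line LYMP1-003 at 2500/well; AC50 values derived by Hill-equation fitting of concentration-response data.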

[19] = Cell Viability - LYMP2-003 (AID 965);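 note: cells exposed to compounds for 24 h before reading; 0% = DMSO only and full effect = 92 µM tetraoctylammonium bromide; nearly all actives have a fitted effect of over 50% in size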
Outline: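 Seed 2500 lymphoblastoid cells/well; incubate 5 hr, 37 C; add compounds; incubate 24 hr, 37 C; add CellTiter-Glo, 30 min RT; read luminescence. AC50 from Hill fit.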

[20] = Cell Viability - LYMP2-004 (AID 966);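 note: plate controls were DMSO only for no effect and tetraoctylammonium bromide control for full effect; nearly all actives have a fitted effect of over 65% in size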
Outline: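 AC50 values come from Hill modelling of concentration-dependent loss of intracellular ATP, measured by CellTiter-Glo luminescence. Human LYMP2-004 lymphoblastoid cells (2500/well) were exposed to compound for 24 h at 37 C.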

Nc1nc2ccccc2[nH]1
inactive: caspase-3 activation [1] -0.927% | outcome [2] | caspase-3 activation [3] -0.868% | caspase-3 activation [4] 0.0156% | outcome [5] | outcome [6] | Potency [7] | Potency [8] | Potency [9] | outcome [10] | outcome [11] | outcome [12] | outcome [13] | outcome [14] | Potency [15] | Potency [16] | Potency [17] | Potency [18] | Potency [19] | Potency [20]

O=C(O[C@@H](C(=O)O)[C@@H](OC(=O)c1ccccc1)C(=O)O)c1ccccc1
inactive: caspase-3 activation [1] 0.793% | outcome [2] | caspase-3 activation [3] 0.201% | caspase-3 activation [4] -0.248% | outcome [5] | outcome [6] | Potency [7] | Potency [8] | Potency [9] | outcome [10] | outcome [11] | outcome [12] | outcome [13] | outcome [14] | Potency [15] | Potency [16] | Potency [17] | Potency [18] | Potency [19] | Potency [20]

O=[N+]([O-])c1ccc(NCCO)c(OCCO)c1
inactive: caspase-3 activation [1] 0.383% | outcome [2] | caspase-3 activation [3] 0.77% | caspase-3 activation [4] 0.203% | outcome [5] | outcome [6] | Potency [7] | Potency [8] | Potency [9] | outcome [10] | outcome [11] | outcome [12] | outcome [13] | outcome [14] | Potency [15] | Potency [16] | Potency [17] | Potency [18] | Potency [19] | Potency [20]

CCCCN(CCO)CCCC
inactive: caspase-3 activation [1] 0.749% | outcome [2] | caspase-3 activation [3] -0.761% | caspase-3 activation [4] -0.886% | outcome [5] | outcome [6] | Potency [7] | Potency [8] | Potency [9] | outcome [10] | outcome [11] | outcome [12] | outcome [13] | outcome [14] | Potency [15] | Potency [16] | Potency [17] | Potency [18] | Potency [19] | Potency [20]

C1COC1
inactive: caspase-3 activation [1] 0.626% | outcome [2] | caspase-3 activation [3] 1.05% | caspase-3 activation [4] -1.66% | outcome [5] | outcome [6] | Potency [7] | Potency [8] | Potency [9] | outcome [10] | outcome [11] | outcome [12] | outcome [13] | outcome [14] | Potency [15] | Potency [16] | Potency [17] | Potency [18] | Potency [19] | Potency [20]

N#CC1(O)CCCCC1
inactive: caspase-3 activation [1] 0.158% | outcome [2] | caspase-3 activation [3] -0.143% | caspase-3 activation [4] 1.67% | outcome [5] | outcome [6] | Potency [7] | Potency [8] | Potency [9] | outcome [10] | outcome [11] | outcome [12] | outcome [13] | outcome [14] | Potency [15] | Potency [16] | Potency [17] | Potency [18] | Potency [19] | Potency [20]

CC/C(C)=N/O
inactive: caspase-3 activation [1] 0.891% | outcome [2] | caspase-3 activation [3] -0.877% | caspase-3 activation [4] 1.42% | outcome [5] | outcome [6] | Potency [7] | Potency [8] | Potency [9] | outcome [10] | outcome [11] | outcome [12] | outcome [13] | outcome [14] | Potency [15] | Potency [16] | Potency [17] | Potency [18] | Potency [19] | Potency [20]

C[C@@H]1CC2(OC[C@]3(C)O[C@H]23)O[C@H]2C[C@@]3(C)[C@@H]4CC[C@H]5C(C)(C)C(O[C@@H]6OC[C@@H](O)[C@H](O)[C@H]6O)CC[C@@]56C[C@@]46CC[C@]3(C)[C@@H]12 (stereo not given in full)
inactive: caspase-3 activation [1] 2.15% | outcome [2] | caspase-3 activation [3] 2.6% | caspase-3 activation [4] 3.04% | outcome [5] | outcome [6] | Potency [7] | Potency [8] | Potency [9] | outcome [10] | outcome [11] | outcome [12] | outcome [13] | outcome [14] | Potency [15] | Potency [16] | Potency [17] | Potency [18] | Potency [19] | Potency [20]

COC(=O)CCCC(=O)OC
inactive: caspase-3 activation [1] -0.518% | outcome [2] | caspase-3 activation [3] -0.182% | caspase-3 activation [4] -0.162% | outcome [5] | outcome [6] | Potency [7] | Potency [8] | Potency [9] | outcome [10] | outcome [11] | outcome [12] | outcome [13] | outcome [14] | Potency [15] | Potency [16] | Potency [17] | Potency [18] | Potency [19] | Potency [20]

Cc1ccc(C(=O)O)cc1
inactive: caspase-3 activation [1] -0.126% | outcome [2] | caspase-3 activation [3] 1.11% | caspase-3 activation [4] 0.649% | outcome [5] | outcome [6] | Potency [7] | Potency [8] | Potency [9] | outcome [10] | outcome [11] | outcome [12] | outcome [13] | outcome [14] | Potency [15] | Potency [16] | Potency [17] | Potency [18] | Potency [19] | Potency [20]

NS(=O)(=O)O
inactive: caspase-3 activation [1] 1.36% | outcome [2] | caspase-3 activation [3] 1.83% | caspase-3 activation [4] 1.35% | outcome [5] | outcome [6] | Potency [7] | Potency [8] | Potency [9] | outcome [10] | outcome [11] | outcome [12] | outcome [13] | outcome [14] | Potency [15] | Potency [16] | Potency [17] | Potency [18] | Potency [19] | Potency [20]

Cc1ccc(C)c(O)c1
inactive: caspase-3 activation [1] 0.131% | outcome [2] | caspase-3 activation [3] 0.256% | caspase-3 activation [4] 0.519% | outcome [5] | outcome [6] | Potency [7] | Potency [8] | Potency [9] | outcome [10] | outcome [11] | outcome [12] | outcome [13] | outcome [14] | Potency [15] | Potency [16] | Potency [17] | Potency [18] | Potency [19] | Potency [20]

Cc1ccc(C#N)cc1
inactive: caspase-3 activation [1] -0.175% | outcome [2] | caspase-3 activation [3] 0.0504% | caspase-3 activation [4] 0.103% | outcome [5] | outcome [6] | Potency [7] | Potency [8] | Potency [9] | outcome [10] | outcome [11] | outcome [12] | outcome [13] | outcome [14] | Potency [15] | Potency [16] | Potency [17] | Potency [18] | Potency [19] | Potency [20]
